{
  "source": "PubChem BioAssay AID485297",
  "about": "(National Center for Advancing Translational Sciences (NCATS), 2010)",
  "note": "In all, about 320,000 compounds went through this assay and about 9,100 (2.8%) were called active. Roughly 3% stayed inconclusive and do not appear here. The call rests on the fitted dose curve; in most records, active means well fitted activation curve with a large enough effect; inconclusive means small, poorly fitted or top-dose-only effect; inactive means no such curve, though single readings can be large or run the other way. The list comes from a sample in which actives are over-represented; it also holds similar structures and randomly drawn compounds. Potency means the concentration at half of the fitted maximal effect.",
  "data": [
    {"test": "qHTS Assay for Rab9 Promoter Activators; further: nearly all actives have a fitted effect of over 60% in size; on activation, negative = inhibition: % of control where 0% means no effect", "conditions": "Huh7 Rab9 promoter-luciferase reporter, luminescence, 24 h; series mostly up to 9.22 µM; activation, negative = inhibition: at the top concentration", "text": "NIH Chemical Genomics Center [NCGC] NIH Molecular Libraries Probe Production centers Network [MLPCN] MLPCN Grant: MH089537-01 Assay Submitter (PI): Yiannis A. Ioannou NCGC Assay Overview: Niemann Pick Type C (NPC) is a rare neurodegenerative lipidosis that is characterized by lipid storage in the endosomal/lysosomal system. Treatment modalities for this devastating disease are currently non-existent due to the severe obstacles associated with accessing the central nervous system with proteins or genes (Ioannou, 2000). We have developed a new paradigm, termed \"Orphan Receptor Bypass Therapy\" (ORByT), to address these disorders. This paradigm posits the existence of endogenous \"suppressor\" proteins whose expression can dramatically improve LSD pathogenesis. The goal is the identification/discovery of small chemical compounds that can modulate the expression of these proteins and provide a new treatment modality for these devastating disorders. One such protein whose overexpression reverses aspects of the NPC phenotype is Rab9. We have developed and optimized a cell based luciferase reporter assay in 1536 well format for the identification of up-regulators of the Rab9 promoter.\nThe Rab9 promoter is cloned in front of the luciferase reporter gene, therefore […] promoter activation results in luciferase expression. Frozen stock of the Rab9 promoter transfected Huh7 cells were obtained from the laboratory of Dr. Yiannis Ioannou (The Mount Sinai School of Medicine, New York, NY). Cells were propagated and maintained at NCGC in medium containing RPMI-1640 supplemented with 10% FBS, 2mM L-glutamine, and 50ug/ml penicillin/streptomycin. Cells were harvested in and plated for assays in OP-MEM I reduced-serum medium supplemented with 10% FBS. The Amplite luciferase reporter gene assay kit was purchased from ABD Bioquest and prepared/stored according to manufacturers recommendations. qHTS Assay Setup: 1.Dispensed 5ul of Huh7 cells stably expressing Rab9-luciferase at a density of 1500 cells per well 1536-well plates. 2.Incubate cells at 37C, 5% CO2, and 95% humidity for 2 hours. 3.Transferred 23nl per well of compound in DMSO solution. 4.Incubated at 37C, 5% CO2, and 95% humidity for 24 hours. 5.Dispensed 3ul per well of Amplite reagent(ABD Bioquest) per well. 6.Incubate at ambient for 10 minutes. 7.Read using the luminescence protocol on the ViewLux plate reader (Perkin Elmer).", "values": [
      {"smiles": "CCN(CC)CCN1C(=O)C(=O)/C(=C(/O)c2ccc(OC)c(OC)c2)C1c1ccccn1", "note": "(stereo unspecified)", "activation, negative = inhibition": "0.612% (inactive)"},
      {"smiles": "COc1cc(C(=O)OCc2ccc([N+](=O)[O-])cc2)cc(OC)c1OC", "activation, negative = inhibition": "-2% (inactive)"},
      {"smiles": "COc1ccc(C(=O)N2CCN(c3ccc(C(C)=O)cc3F)CC2)cc1S(=O)(=O)NC1CC1", "activation, negative = inhibition": "-4.32% (inactive)"},
      {"smiles": "Nc1cccc(CCc2nc3ccccc3[nH]2)c1", "activation, negative = inhibition": "3.01% (inactive)"},
      {"smiles": "CC(=O)Nc1ccc(Nc2cc(C)nc(Nc3ccc(NC(C)=O)cc3)n2)cc1", "activation, negative = inhibition": "6.88% (inactive)"},
      {"smiles": "CCN(CC)c1ccc(/C=N/NC(=O)CNC(=O)c2cccs2)cc1", "activation, negative = inhibition": "11.8% (inactive)"},
      {"smiles": "CN(Cc1ccccn1)Cc1nc(-c2ccc(Cl)cc2)no1", "activation, negative = inhibition": "-0.951% (inactive)"},
      {"smiles": "CCCOC1CCCN(C(=O)c2cc(COc3cncc(Cl)c3)on2)C1", "note": "(stereo unspecified)", "Potency": "1410 nM (active)"},
      {"smiles": "C[C@H](NC(=O)c1ccccc1)C(=O)OCC(=O)c1c[nH]c2ccccc12", "activation, negative = inhibition": "6.31% (inactive)"},
      {"smiles": "CCc1sc(C(=O)N2CCN(CC(=O)Nc3cccc(F)c3)CC2)cc1C", "activation, negative = inhibition": "-2.46% (inactive)"},
      {"smiles": "O=C(O)c1cccc(NC(=S)N/N=C/c2c[nH]c3ccccc23)c1", "Potency": "3550 nM (active)"},
      {"smiles": "CC(Sc1nnc(C2CC2)n1C1CC1)C(=O)Nc1ccc(C(N)=O)cc1", "note": "(stereo unspecified)", "activation, negative = inhibition": "-0.304% (inactive)"},
      {"smiles": "O=C(O[C@@H]1[C@H](Cc2ccccc2)NS(=O)(=O)[C@H]2C[C@@H]3C=C[C@]12O3)c1ccccc1Br", "activation, negative = inhibition": "-9.32% (inactive)"},
      {"smiles": "CN(C(=O)COC(=O)Cn1cnc2c1c(=O)n(C)c(=O)n2C)C1(C#N)CCCCC1", "activation, negative = inhibition": "2.9% (inactive)"},
      {"smiles": "CC(C)(C)OC(=O)NCCCCCNC(=O)c1[nH]cnc1C(=O)Nc1nccs1", "activation, negative = inhibition": "-0.539% (inactive)"},
      {"smiles": "COC(=O)C1CCN(C(=O)c2cc(=O)[nH]c3ccccc23)CC1", "activation, negative = inhibition": "-3.49% (inactive)"},
      {"smiles": "CCCCc1ccc(NC(=S)N2CCCC(CO)C2)cc1", "note": "(stereo unspecified)", "Potency": "2820 nM (active)"},
      {"smiles": "CCn1c(SCC(=O)Nc2nccs2)nnc1-c1ccncc1", "activation, negative = inhibition": "-6.47% (inactive)"},
      {"smiles": "Cc1cc(C(=O)OCC(=O)Nc2nnc(C(C)C)s2)c2ccccc2n1", "activation, negative = inhibition": "1.65% (inactive)"},
      {"smiles": "N=c1c2c(-c3ccccc3)c(-c3ccccc3)n(Cc3ccccc3)c2ncn1CCCO", "activation, negative = inhibition": "-18.6% (inactive)"},
      {"smiles": "Cc1ccc(NC(=O)CCN2C(=O)c3ccccc3C2=O)cc1C", "activation, negative = inhibition": "6.61% (inactive)"},
      {"smiles": "Cc1ccc(F)cc1NC(=O)c1ccc2c(c1)OCO2", "activation, negative = inhibition": "8.79% (inactive)"},
      {"smiles": "O=[N+]([O-])c1cc(Br)c(O)c(/C=N/Nc2nc3ccccc3s2)c1", "activation, negative = inhibition": "-8.89% (inactive)"},
      {"smiles": "COc1ccc(S(=O)(=O)N2CCOCC2)cc1NC(=O)CC1CC2CCC1C2", "note": "(stereo unspecified)", "activation, negative = inhibition": "-6.07% (inactive)"},
      {"smiles": "CCCc1cc(C(=O)Nc2ccc(C(=O)OC)cc2)cs1", "activation, negative = inhibition": "24.7% (inactive)"},
      {"smiles": "O=C(/C=C/c1ccc(Cl)cc1)Nc1ccc(S(=O)(=O)Nc2ncccn2)cc1", "activation, negative = inhibition": "-0.0735% (inactive)"},
      {"smiles": "Cc1ccc(OCc2cc(C(=O)N(C)CCc3ccccc3)no2)cc1C", "Potency": "3980 nM (active)"},
      {"smiles": "CCOc1ccc(-n2c(SCC(N)=O)nnc2-c2ccco2)cc1", "activation, negative = inhibition": "0.124% (inactive)"},
      {"smiles": "COc1cccc(-c2noc(C3CCCN(C(=O)c4ccc(F)cc4)C3)n2)c1", "note": "(stereo unspecified)", "activation, negative = inhibition": "6.6% (inactive)"},
      {"smiles": "O=C(O)c1cccc(N=NN2CCCCCC2)c1", "Potency": "282 nM (active)"},
      {"smiles": "Cc1cccc(NC(=O)Nc2ccc(OCc3ccccc3)cc2)n1", "activation, negative = inhibition": "-0.949% (inactive)"},
      {"smiles": "O=C(CCNC(=O)c1ccc([N+](=O)[O-])cc1)NC1CCCCC1", "activation, negative = inhibition": "-5.22% (inactive)"},
      {"smiles": "O=C(Cc1cccs1)Nc1ccc([N+](=O)[O-])cc1", "activation, negative = inhibition": "3.07% (inactive)"},
      {"smiles": "Cc1nnc(NC(=O)/C=C/c2ccco2)s1", "activation, negative = inhibition": "29.5% (inactive)"},
      {"smiles": "O=c1c2ccccc2c(-c2ccc(F)cc2)nn1-c1ccc(C(F)(F)F)cc1", "activation, negative = inhibition": "0.147% (inactive)"},
      {"smiles": "Cc1ccccc1N1CCN(C2CCCN(C(=O)c3cn4c(C)cccc4n3)C2)CC1", "note": "(stereo unspecified)", "activation, negative = inhibition": "0.145% (inactive)"},
      {"smiles": "CCCNS(=O)(=O)c1ccc(CCC(=O)NCc2cccnc2)cc1", "activation, negative = inhibition": "-7.87% (inactive)"},
      {"smiles": "COc1ccc(-c2cn3ccsc3n2)cc1", "Potency": "708 nM (active)"},
      {"smiles": "CC(NC(=O)CSc1nc2c(cc1C#N)CN(C)CC2)c1ccccc1", "note": "(stereo unspecified)", "activation, negative = inhibition": "13.2% (inactive)"},
      {"smiles": "CCOc1ccccc1NC(=O)Cc1cccs1", "activation, negative = inhibition": "-0.154% (inactive)"},
      {"smiles": "O=C(c1cnn2ccccc12)N1CCc2ccccc21", "Potency": "1780 nM (active)"},
      {"smiles": "COc1cccc(C(=O)Nc2nnc(S(=O)(=O)N3CCCCC3)s2)c1", "activation, negative = inhibition": "3.53% (inactive)"},
      {"smiles": "CC(C)CC(=O)NC(=S)NCc1ccccc1", "activation, negative = inhibition": "-0.334% (inactive)"},
      {"smiles": "COc1ccc(NC(=O)CSc2nnc(C3CC3)n2C)cc1S(=O)(=O)N1CCCCC1", "activation, negative = inhibition": "-1.73% (inactive)"},
      {"smiles": "Cc1sc2ncnc(N3CCC(C(=O)Nc4ccc(F)cc4Cl)CC3)c2c1C", "activation, negative = inhibition": "-1.62% (inactive)"},
      {"smiles": "O=C(CN(C(=O)CCC(=O)Nc1nccs1)c1ccc(F)cc1)NCc1ccc2c(c1)OCO2", "activation, negative = inhibition": "2.57% (inactive)"},
      {"smiles": "C[C@@H](NC(=O)c1nc[nH]c1C(=O)N1CCN(C(=O)OC(C)(C)C)CC1)c1ccccc1", "activation, negative = inhibition": "-3.53% (inactive)"},
      {"smiles": "O=C(O)CSc1ccc(S(=O)(=O)N2CCCC2)cn1", "activation, negative = inhibition": "9.49% (inactive)"},
      {"smiles": "O=C(CSc1nnc(COc2ccc(Cl)cc2)n1Cc1ccco1)N1CCNC1=O", "activation, negative = inhibition": "-0.0536% (inactive)"},
      {"smiles": "Cc1ccc(S(=O)(=O)Nc2nc(C)cc(N/N=C/c3ccc(O)cc3)n2)cc1", "activation, negative = inhibition": "2.57% (inactive)"},
      {"smiles": "Cc1ccc(N/N=C2\\COC(C)(C)CC2=O)cc1", "Potency": "3160 nM (active)"},
      {"smiles": "COc1ccc(CCNC(=O)COC(=O)Cc2cccc(F)c2)cc1", "activation, negative = inhibition": "-4.5% (inactive)"},
      {"smiles": "C=C(C)CNc1cc(S(=O)(=O)N2CCOCC2)ccc1Oc1ccccc1", "activation, negative = inhibition": "-9.64% (inactive)"},
      {"smiles": "O=C(N/C(=C\\c1ccc([N+](=O)[O-])cc1)C(=O)N1CCOCC1)c1cccc(Br)c1", "activation, negative = inhibition": "-1.18% (inactive)"},
      {"smiles": "Cc1cc(NC(=O)CN2C(=O)NC(CCc3ccccc3)C2=O)no1", "note": "(stereo unspecified)", "activation, negative = inhibition": "-0.496% (inactive)"},
      {"smiles": "Fc1cccc(Cl)c1COc1ccc(-c2nnco2)cc1", "activation, negative = inhibition": "15.3% (inactive)"},
      {"smiles": "COC(=O)c1ccc(COC(=O)CNC(=O)c2cccc(OC)c2)o1", "activation, negative = inhibition": "-1.88% (inactive)"},
      {"smiles": "CC(C)Cc1nnc(NC(=O)CCc2ccccc2)s1", "activation, negative = inhibition": "4.03% (inactive)"},
      {"smiles": "C=CCn1c(=NC(=O)c2cccs2)sc2cc(NC(C)=O)ccc21", "Potency": "3980 nM (active)"},
      {"smiles": "Clc1ccc(Cc2nnc(-c3cccs3)o2)cc1", "activation, negative = inhibition": "23.6% (inactive)"},
      {"smiles": "c1ccc(-n2ncc3c(N4CCCC4)ncnc32)cc1", "Potency": "501 nM (active)"},
      {"smiles": "Cc1ccc(C(=O)Nc2nnc(-c3cccs3)s2)cc1C", "Potency": "3550 nM (active)"},
      {"smiles": "O=C1CCC(=O)N(c2ccccc2)N1", "activation, negative = inhibition": "-7.48% (inactive)"},
      {"smiles": "Cc1ccc(S(=O)(=O)N2CCN(C(=O)N3CCOCC3)CC2)c(C)c1", "activation, negative = inhibition": "0.487% (inactive)"},
      {"smiles": "C=CCn1c(C)cc(C(=O)CN2C(=O)c3ccccc3C2=O)c1C", "Potency": "355 nM (active)"},
      {"smiles": "Cc1cc(NC(=O)c2ccco2)c(=O)n(Cc2c(F)cccc2Cl)c1", "activation, negative = inhibition": "-1.33% (inactive)"},
      {"smiles": "Cc1ccc2nc(-c3ccc(Br)cc3)cn2c1", "Potency": "316 nM (active)"},
      {"smiles": "Cc1ccc(F)cc1S(=O)(=O)Nc1cccc(C(=O)N2CCCC(C(N)=O)C2)c1", "note": "(stereo unspecified)", "activation, negative = inhibition": "-1.43% (inactive)"},
      {"smiles": "COc1ccc2nc(NC(=O)NC3CCCCC3)sc2c1", "Potency": "2000 nM (active)"},
      {"smiles": "CC(C)Oc1ccc(C(=O)NCC(=O)Nc2ccc3c(c2)CCC3)cc1", "activation, negative = inhibition": "-4.39% (inactive)"},
      {"smiles": "O=C(Nc1ccccc1)c1ccc2c(c1)OCCCO2", "Potency": "562 nM (active)"}
    ]}
  ]
}
